{"source": "the supplement of paper PMC8728848", "binders": {"B1": {"name": "MpL2 (Macrolepiota procera) (protein)", "chain": "MSTQVSSGQTYKITNVKAGTVIDLSGEDNKSIIGYPYHSGKNQQWTFNWTGKAWTLRSASSGSYLGIEGTPADGTRLVAVNDPFEWHIWRDEANENAFRIFVPFTNYNLRLSGYGDTTPGTPVQLWWTWEGLHQTWTIDRP"}}, "test_in_all_cases": "glycan array binding signal (z-score within array); higher = stronger binding", "settings_in_all_cases": "glycan notation: IUPAC condensed, linker removed; mutation: D109R", "key": {"[1]": {"target": "Fuc(a1-2)Gal(b1-3)GlcNAc(b1-3)Gal(b1-4)Glc", "how_it_was_run": "(§1)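 Columns mapping to the same glycan were averaged after glycan names were converted to IUPAC-condensed notation. The data come from 3228 arrays in the Consortium for Functional Glycomics database, limited to those with an available protein sequence. Binding is reported as a within-array Z-score averaged across arrays of one protein sequence and across linkers.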"}, "[2]": {"target": "Fuc(a1-2)Gal(b1-3)[Fuc(a1-4)]GlcNAc(b1-3)[Gal(b1-4)GlcNAc(b1-6)]Gal(b1-4)Glc", "how_it_was_run": "as §1"}, "[3]": {"target": "Fuc(a1-2)Gal6S(b1-3)GlcNAc6S", "how_it_was_run": "as §1"}, "[4]": {"target": "Fuc(a1-2)Gal6S(b1-4)Glc6S", "how_it_was_run": "as §1"}, "[5]": {"target": "Fuc(a1-2)[Gal(a1-3)]Gal(b1-3)GlcNAc(b1-3)GalNAc", "how_it_was_run": "as §1"}, "[6]": {"target": "Fuc(a1-2)[Gal(a1-3)]Gal(b1-4)GlcNAc(b1-3)GalNAc", "how_it_was_run": "as §1"}, "[7]": {"target": "Fuc(a1-2)[GalNAc(b1-3)]Gal", "how_it_was_run": "as §1"}, "[8]": {"target": "Fuc(a1-3)[Gal3S(b1-4)]GlcNAc6S", "how_it_was_run": "as §1"}, "Gal(a1-3)Gal(b1-4)GlcNAc": {"target": "Gal(a1-3)Gal(b1-4)GlcNAc", "how_it_was_run": "as §1"}, "Gal(a1-4)Gal(b1-4)GlcNAc": {"target": "Gal(a1-4)Gal(b1-4)GlcNAc", "how_it_was_run": "as §1"}, "Gal(b1-3)Gal(b1-4)GlcNAc": {"target": "Gal(b1-3)Gal(b1-4)GlcNAc", "how_it_was_run": "as §1"}, "Gal(b1-3)GalNAc": {"target": "Gal(b1-3)GalNAc", "how_it_was_run": "as §1"}, "[9]": {"target": "Gal(b1-3)GalNAc(a1-3)[Fuc(a1-2)]Gal(b1-4)GlcNAc", "how_it_was_run": "as §1"}, "[10]": {"target": "Gal(b1-3)GlcNAc(a1-6)Gal(b1-4)GlcNAc", "how_it_was_run": "as §1"}, "[11]": {"target": "Gal(b1-3)GlcNAc(b1-2)[Gal(b1-3)GlcNAc(b1-6)]Man(a1-6)[Gal(b1-3)GlcNAc(b1-2)Man(a1-3)]Man(b1-4)GlcNAc(b1-4)GlcNAc", "how_it_was_run": "as §1"}, "[12]": {"target": "Gal(b1-3)GlcNAc(b1-3)Gal(b1-4)GlcNAc(b1-6)[Gal(b1-3)GlcNAc(b1-3)]Gal(b1-4)Glc", "how_it_was_run": "as §1"}, "[13]": {"target": "Gal(b1-3)[Fuc(a1-4)]GlcNAc", "how_it_was_run": "as §1"}, "Gal(b1-4)Glc": {"target": "Gal(b1-4)Glc", "how_it_was_run": "as §1"}, "[14]": {"target": "Gal(b1-4)GlcNAc(a1-6)Gal(b1-4)GlcNAc", "how_it_was_run": "as §1"}, "[15]": {"target": "Gal(b1-4)GlcNAc(b1-2)Man(a1-3)[GlcNAc(b1-2)Man(a1-6)]Man(b1-4)GlcNAc(b1-4)GlcNAc", "how_it_was_run": "as §1"}, "[16]": {"target": "Gal(b1-4)GlcNAc(b1-3)Gal(b1-4)GlcNAc(b1-2)[Gal(b1-4)GlcNAc(b1-3)Gal(b1-4)GlcNAc(b1-6)]Man(a1-6)[Gal(b1-4)GlcNAc(b1-3)Gal(b1-4)GlcNAc(b1-2)Man(a1-3)]Man(b1-4)GlcNAc(b1-4)[Fuc(a1-6)]GlcNAc", "how_it_was_run": "as §1"}, "[17]": {"target": "Gal(b1-4)GlcNAc(b1-3)Gal(b1-4)GlcNAc(b1-3)Gal(b1-4)GlcNAc(b1-2)[Gal(b1-4)GlcNAc(b1-3)Gal(b1-4)GlcNAc(b1-3)Gal(b1-4)GlcNAc(b1-6)]Man(a1-6)[Gal(b1-4)GlcNAc(b1-3)Gal(b1-4)GlcNAc(b1-3)Gal(b1-4)GlcNAc(b1-2)Man(a1-3)]Man(b1-4)GlcNAc(b1-4)[Fuc(a1-6)]GlcNAc", "how_it_was_run": "as §1"}, "[18]": {"target": "Gal(b1-4)GlcNAc(b1-3)Gal(b1-4)GlcNAc(b1-3)Gal(b1-4)GlcNAc(b1-3)Gal(b1-4)GlcNAc(b1-2)Man(a1-3)[Gal(b1-4)GlcNAc(b1-3)Gal(b1-4)GlcNAc(b1-3)Gal(b1-4)GlcNAc(b1-3)Gal(b1-4)GlcNAc(b1-2)Man(a1-6)]Man(b1-4)GlcNAc(b1-4)GlcNAc", "how_it_was_run": "as §1"}}, "note": "The entries come from a sample that favours the strongest signals as a whole.", "data": [{"binder": "B1", "values": [{"measurement": "glycan array binding signal (z-score)", "setting": "[1]", "result": -0.257}, {"measurement": "glycan array binding signal (z-score)", "setting": "[2]", "result": -0.099}, {"measurement": "glycan array binding signal (z-score)", "setting": "[3]", "result": -0.247}, {"measurement": "glycan array binding signal (z-score)", "setting": "[4]", "result": -0.259}, {"measurement": "glycan array binding signal (z-score)", "setting": "[5]", "result": -0.266}, {"measurement": "glycan array binding signal (z-score)", "setting": "[6]", "result": -0.251}, {"measurement": "glycan array binding signal (z-score)", "setting": "[7]", "result": -0.247}, {"measurement": "glycan array binding signal (z-score)", "setting": "[8]", "result": -0.255}, {"measurement": "glycan array binding signal (z-score)", "setting": "Gal(a1-3)Gal(b1-4)GlcNAc", "result": -0.264}, {"measurement": "glycan array binding signal (z-score)", "setting": "Gal(a1-4)Gal(b1-4)GlcNAc", "result": -0.289}, {"measurement": "glycan array binding signal (z-score)", "setting": "Gal(b1-3)Gal(b1-4)GlcNAc", "result": -0.255}, {"measurement": "glycan array binding signal (z-score)", "setting": "Gal(b1-3)GalNAc", "result": -0.256}, {"measurement": "glycan array binding signal (z-score)", "setting": "[9]", "result": -0.201}, {"measurement": "glycan array binding signal (z-score)", "setting": "[10]", "result": 3.81}, {"measurement": "glycan array binding signal (z-score)", "setting": "[11]", "result": 3.46}, {"measurement": "glycan array binding signal (z-score)", "setting": "[12]", "result": 3.65}, {"measurement": "glycan array binding signal (z-score)", "setting": "[13]", "result": -0.267}, {"measurement": "glycan array binding signal (z-score)", "setting": "Gal(b1-4)Glc", "result": -0.244}, {"measurement": "glycan array binding signal (z-score)", "setting": "[14]", "result": 12.2}, {"measurement": "glycan array binding signal (z-score)", "setting": "[15]", "result": -0.001}, {"measurement": "glycan array binding signal (z-score)", "setting": "[16]", "result": 3.95}, {"measurement": "glycan array binding signal (z-score)", "setting": "[17]", "result": 3.9}, {"measurement": "glycan array binding signal (z-score)", "setting": "[18]", "result": 3.84}]}]}
